Where “and” joins values, the source holds several entries; their conditions need not be identical. Identical values can stand only once. This is part of a sample that, as a whole, favours compounds with a hit. Of some 79,000 tested, about 15% had one in any assay. Where a structure was tested more than once in an assay, its records may differ in their call. Calls of active or inactive are those of the source. Cut-off read from the data, not from the text of the source: active = growth inhibition above about 70%; inactive = the rest.
What was measured:
[1] = NCI Yeast Anticancer Drug Screen. Data for the rad52 strain (AID 147);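 note: 0% = growth of vehicle-treated control cultures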; settings: S. cerevisiae rad52 mutant growth inhibition, stronger effect = higher value
Outline: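 Genetically altered yeast (DNA damage repair defect) treated with compound; inhibition calculated relative to vehicle.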

[2] = NCI Yeast Anticancer Drug Screen. Data for the wt1 strain (AID 149);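 note: 0% = growth of vehicle-treated wt1 cultures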; settings: S. cerevisiae wt1 strain (SPY 50644) growth inhibition, stronger effect = higher value
Outline: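 Compounds are added to wt1 yeast cultures. Growth is then measured. Inhibition is expressed relative to vehicle-treated controls.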

[3] = NCI Yeast Anticancer Drug Screen. Data for the rad50EPP+ strain (AID 151);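 note: 0% = growth of vehicle-treated control cultures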; settings: S. cerevisiae rad50 mutant strain, stronger effect = higher value
Outline: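 Strain rad50EPP+; compound exposure; % growth inhibition vs vehicle.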

[4] = NCI Yeast Anticancer Drug Screen. Data for the mgt1 strain (AID 153); settings: S. cerevisiae mgt1 mutant growth inhibition, stronger effect = higher value
Outline: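 Read-out: yeast growth inhibition vs vehicle control. Strain mgt1, drawn from a panel altered in DNA damage repair or cell cycle control.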

[5] = NCI Yeast Anticancer Drug Screen. Data for the rad50 strain (AID 155);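 note: 0% = growth of vehicle-only cultures of the same strain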; settings: S. cerevisiae rad50 strain growth inhibition, stronger effect = higher value
Outline: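 Inhibition values express reduced yeast growth in compound-treated cultures relative to vehicle-treated controls.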

[6] = NCI Yeast Anticancer Drug Screen. Data for the mec2-1 strain (AID 157); settings: S. cerevisiae mec2-1 strain, stronger effect = higher value
Outline: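 Cells of the genetically defined mec2-1 yeast strain are incubated with test compound. Inhibition of growth is calculated against vehicle-treated controls.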

[7] = NCI Yeast Anticancer Drug Screen. Data for the rad14 strain (AID 159);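 note: 0% = growth of vehicle-treated control cultures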; settings: S. cerevisiae rad14 strain growth inhibition, stronger effect = higher value
Outline: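 A mutant yeast strain defective in DNA damage repair is treated with compound; inhibition of its growth is scored against untreated, vehicle-exposed cultures.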

[8] = NCI Yeast Anticancer Drug Screen. Data for the sgs1 mgt1 strain (AID 161);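 note: 0% = growth of cultures given vehicle only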; settings: S. cerevisiae sgs1 mgt1 strain, stronger effect = higher value
Outline: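 Mutant yeast exposed to compound; growth scored against vehicle-only wells.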

[9] = NCI Yeast Anticancer Drug Screen. Data for the CLN2oe strain (AID 163);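 note: 0% = growth of vehicle-only control cultures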; settings: S. cerevisiae CLN2oe strain, stronger effect = higher value
Outline: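 Strain altered in cell-cycle control, incubated with compound; growth compared to solvent-treated controls.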

[10] = NCI Yeast Anticancer Drug Screen. Data for the bub3 strain (AID 167); settings: S. cerevisiae bub3 mutant strain, stronger effect = higher value
Outline: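 Steps: expose the mutant yeast strain to compound; grow alongside vehicle-treated cultures; measure growth; express inhibition against the vehicle cultures.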

[11] = NCI Yeast Anticancer Drug Screen. Data for the wt2 strain (AID 169);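 note: 0% = growth of vehicle-treated yeast cultures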; settings: S. cerevisiae wt2 strain growth inhibition, stronger effect = higher value
Outline: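 Steps: yeast strain treated with compound; growth recorded; inhibition calculated relative to cultures given vehicle alone.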

[12] = NCI Yeast Anticancer Drug Screen. Data for the mlh1 strain (AID 171);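 note: 0% = growth of vehicle-treated control cultures of the same strain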; settings: S. cerevisiae mlh1 strain growth inhibition, stronger effect = higher value
Outline: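 Yeast screen: mutant strain plus compound, growth scored against vehicle control wells.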

[13] = NCI Yeast Anticancer Drug Screen. Data for the sgs1 strain (AID 173);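 note: 0% = growth of vehicle-only control cultures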; settings: S. cerevisiae sgs1 mutant, stronger effect = higher value
Outline: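 Inhibition of yeast growth served as the measure. The mutant strain was treated with each compound, and growth was normalised to cultures receiving vehicle alone.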

[14] = NCI Yeast Anticancer Drug Screen. Data for the mlh1 rad18 strain (AID 175); settings: S. cerevisiae mlh1 rad18 strain growth inhibition, stronger effect = higher value
Outline: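 Compound-treated yeast growth, normalised to vehicle controls. Strain bears defined DNA repair mutations.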

[15] = NCI Yeast Anticancer Drug Screen. Data for the rad18 strain (AID 177); settings: S. cerevisiae rad18 mutant growth inhibition, stronger effect = higher value
Outline: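 Inhibition values reflect reduced yeast growth compared with vehicle-treated controls, using a strain engineered with a DNA damage repair defect.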

[16] = NCI Yeast Anticancer Drug Screen. Data for the cln2 rad14 strain (AID 165);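 note: 0% = growth equal to vehicle treated cultures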; settings: S. cerevisiae cln2 rad14 strain, stronger effect = higher value
Outline: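 The screen exposed genetically defined yeast (cln2 rad14) to test compounds and scored growth inhibition relative to vehicle-treated controls.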

[17] = at 5.0 µM (retest, dose inferred, filed as 0.5)
[18] = at 50.0 µM (retest, dose inferred, filed as 5.0)

Measured: growth inhibition

O=[N+]([O-])c1cccc2nc3ccccc3c(NCCCn3ccnc3[N+](=O)[O-])c12
active: [1]; at 11.0 µM 86% | [1]; at 33.0 µM 94% | [1]; at 100.0 µM 97% | [2]; at 100.0 µM 86% | [3]; at 33.0 µM 83% | [3]; at 100.0 µM 90% | [4]; at 100.0 µM 82% | [5]; at 11.0 µM 86% | [5]; at 33.0 µM 94% | [5]; [18] 94% | [5]; at 50.0 µM 80% | [5]; at 100.0 µM 96% | [6]; at 11.0 µM 88% | [6]; at 33.0 µM 96% | [6]; [18] 98% | [6]; at 50.0 µM 87.5% | [6]; at 100.0 µM 97% | [7]; at 3.7 µM 73% | [7]; at 11.0 µM 95% | [7]; at 33.0 µM 97% | [7]; at 100.0 µM 98% | [8]; [18] 94% | [8]; at 50.0 µM 85% | [9]; at 33.0 µM 82% | [9]; at 100.0 µM 92% | [10]; [18] 78% | [10]; at 100.0 µM 88% | [11]; at 33.0 µM 74% | [11]; at 100.0 µM 88% | [12]; at 33.0 µM 75% | [12]; at 100.0 µM 92% | [13]; at 3.7 µM 74% | [13]; at 11.0 µM 85% | [13]; at 33.0 µM 90% | [13]; at 100.0 µM 93% | [14]; [18] 98% | [14]; at 50.0 µM 79.2% | [15]; at 1.2 µM 90% | [15]; at 3.7 µM 94% | [15]; at 11.0 µM 95% | [15]; at 33.0 µM 96% | [15]; at 100.0 µM 96%
inactive: [1]; at 1.2 µM 53% | [1]; at 3.7 µM 65% | [2]; at 1.2 µM -6% | [2]; at 3.7 µM 24% | [2]; at 11.0 µM 37% | [2]; at 33.0 µM 64% | [3]; at 1.2 µM 24% | [3]; at 3.7 µM 37% | [3]; at 11.0 µM 58% | [4]; at 1.2 µM 17% | [4]; at 3.7 µM 28% | [4]; at 11.0 µM 38% | [4]; at 33.0 µM 55% | [5]; at 1.2 µM 23% | [5]; at 3.7 µM 63% | [5]; [17] 24% | [6]; at 1.2 µM 29% | [6]; at 3.7 µM 55% | [6]; [17] 16% | [7]; at 1.2 µM 17% | [8]; [17] 54% | [9]; at 1.2 µM 5% | [9]; at 3.7 µM 27% | [9]; at 11.0 µM 46% | [10]; at 1.2 µM -15% | [10]; at 3.7 µM -12% | [10]; [17] 11% | [10]; at 11.0 µM 11% | [10]; at 33.0 µM 51% | [10]; at 50.0 µM 58.4% | [11]; at 1.2 µM -16% | [11]; at 3.7 µM -9% | [11]; at 11.0 µM 19% | [12]; at 1.2 µM 17% | [12]; at 3.7 µM 33% | [12]; at 11.0 µM 47% | [13]; at 1.2 µM 61% | [14]; [17] 26%

O/N=C\c1c(O)ccc2ccccc12
inactive: [1]; at 1.2 µM -4% | [1]; at 3.7 µM 0% | [1]; at 11.0 µM 7% | [1]; at 33.0 µM 31% | [2]; at 1.2 µM -2% | [2]; at 3.7 µM -5% | [2]; at 11.0 µM 0% | [2]; at 33.0 µM 5% | [2]; at 100.0 µM 22% | [3]; at 1.2 µM 2% | [3]; at 3.7 µM 10% | [3]; at 11.0 µM 19% | [3]; at 33.0 µM 54% | [4]; at 1.2 µM -4% | [4]; at 3.7 µM 1% | [4]; at 11.0 µM 1% | [4]; at 33.0 µM 7% | [4]; at 100.0 µM 52% | [5]; at 1.2 µM 1% | [5]; at 3.7 µM 3% | [5]; [17] -11% | [5]; at 11.0 µM 10% | [5]; at 33.0 µM 42% | [5]; at 50.0 µM 63% | [6]; at 1.2 µM -1% | [6]; at 3.7 µM 0% | [6]; [17] -2% | [6]; at 11.0 µM 2% | [6]; at 33.0 µM 12% | [6]; [18] 20% | [6]; at 50.0 µM 47.4% | [6]; at 100.0 µM 33% | [7]; at 1.2 µM -1% | [7]; at 3.7 µM 0% | [7]; at 11.0 µM 7% | [7]; at 33.0 µM 39% | [8]; [17] -6% | [9]; at 1.2 µM -6% | [9]; at 3.7 µM -6% | [9]; at 11.0 µM -5% | [9]; at 33.0 µM 3% | [9]; at 100.0 µM 28% | [16]; [17] -4% | [16]; [18] 21% | [16]; at 50.0 µM 10.3% | [10]; at 1.2 µM -4% | [10]; at 3.7 µM 0% | [10]; [17] 19% | [10]; at 11.0 µM 2% | [10]; at 33.0 µM 11% | [10]; at 100.0 µM 27% | [12]; at 1.2 µM -3% | [12]; at 3.7 µM -1% | [12]; at 11.0 µM 4% | [12]; at 33.0 µM 22% | [12]; at 100.0 µM 65% | [13]; at 1.2 µM 10% | [13]; at 3.7 µM 30% | [13]; at 11.0 µM -5% | [13]; at 33.0 µM 41% | [14]; [17] 3% | [15]; at 1.2 µM -3% | [15]; at 3.7 µM 0% | [15]; at 11.0 µM 6% | [15]; at 33.0 µM 30% | [15]; at 100.0 µM 69%
active: [1]; at 100.0 µM 72% | [3]; at 100.0 µM 74% | [5]; [18] 74% | [5]; at 100.0 µM 71% | [7]; at 100.0 µM 75% | [8]; [18] 74% | [8]; at 50.0 µM 78.8% | [10]; [18] 88% | [10]; at 50.0 µM 75% | [13]; at 100.0 µM 80% | [14]; [18] 89% | [14]; at 50.0 µM 73.2%

O=C(C[n+]1ccc2ccccc2c1)c1ccc2ccccc2c1
-32.4% (inactive) and 71.7% (active): [10]; at 50.0 µM
active: [1]; at 100.0 µM 99% | [2]; at 100.0 µM 97% | [3]; at 100.0 µM 74% | [4]; at 100.0 µM 98% | [5]; [18] 100% | [5]; at 100.0 µM 98% | [6]; [18] 99% | [6]; at 100.0 µM 98% | [7]; at 100.0 µM 97% | [8]; [18] 77% | [9]; at 100.0 µM 99% | [16]; [18] 81% | [10]; at 100.0 µM 98%
inactive: [1]; at 1.2 µM 10% | [1]; at 3.7 µM -1% | [1]; at 11.0 µM 7% | [1]; at 33.0 µM 20% | [2]; at 1.2 µM -6% | [2]; at 3.7 µM -17% | [2]; at 11.0 µM -24% | [2]; at 33.0 µM -22% | [3]; at 1.2 µM -19% | [3]; at 3.7 µM -42% | [3]; at 11.0 µM -35% | [3]; at 33.0 µM -20% | [4]; at 1.2 µM -18% | [4]; at 3.7 µM -7% | [4]; at 11.0 µM -32% | [4]; at 33.0 µM -13% | [5]; at 1.2 µM -20% | [5]; at 3.7 µM -26% | [5]; [17] 51% | [5]; at 11.0 µM -30% | [5]; at 33.0 µM -7% | [6]; at 1.2 µM -37% | [6]; at 3.7 µM -23% | [6]; [17] 64% | [6]; at 11.0 µM -77% | [6]; at 33.0 µM -41% | [6]; at 50.0 µM -5.2% and 39.1% | [7]; at 1.2 µM -45% | [7]; at 3.7 µM -44% | [7]; at 11.0 µM -36% | [7]; at 33.0 µM 11% | [8]; [17] -46% | [8]; at 50.0 µM -9.25% and 61.6% | [9]; at 1.2 µM 8% | [9]; at 3.7 µM -9% | [9]; at 11.0 µM 1% | [9]; at 33.0 µM 13% | [16]; [17] 19% | [10]; at 1.2 µM -19% | [10]; at 3.7 µM -12% | [10]; [17] -4% | [10]; at 11.0 µM -27% | [10]; at 33.0 µM -15% | [10]; [18] 51%
-28.4% (inactive) and 85.2% (active): [5]; at 50.0 µM
-10% (inactive) and 71.2% (active): [16]; at 50.0 µM
